This excerpt belongs to a sample that is enriched for the strongest signals.
Key:
Experiment in all cases: glycan array binding signal (z-score within array); higher = stronger binding
Settings in all cases: glycan notation: IUPAC condensed, linker removed
[1] = molecular target: Fuc(a1-2)Gal(b1-3)GalNAc(b1-3)Gal
Method in brief: (§1)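 Negative Z-scores can be read as non-binding. The Z-score is calculated within each array and then averaged across arrays of one protein sequence at different concentrations or buffers and across linkers. Arrays, 3228 in all, were curated from the Consortium for Functional Glycomics database and kept only where the protein sequence was available.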

[2] = molecular target: Fuc(a1-2)Gal(b1-4)Glc
Method in brief: as §1

[3] = molecular target: Fuc(a1-2)Gal(b1-4)GlcNAc(b1-3)GalNAc
Method in brief: as §1

[4] = molecular target: Fuc(a1-2)Gal(b1-4)GlcNAc(b1-6)GalNAc
Method in brief: as §1

[5] = molecular target: Fuc(a1-2)Gal6S(b1-3)GlcNAc6S
Method in brief: as §1

[6] = molecular target: Fuc(a1-2)[Gal(a1-3)]Gal(b1-4)GlcNAc
Method in brief: as §1

[7] = molecular target: Fuc(a1-2)[Gal(a1-3)]Gal(b1-4)GlcNAc(b1-2)Man(a1-3)[Fuc(a1-2)[Gal(a1-3)]Gal(b1-4)GlcNAc(b1-2)Man(a1-6)]Man(b1-4)GlcNAc(b1-4)[Fuc(a1-6)]GlcNAc
Method in brief: as §1

[8] = molecular target: Fuc(a1-2)[GalNAc(a1-3)]Gal(b1-3)GalNAc(a1-3)[Fuc(a1-2)]Gal(b1-4)GlcNAc
Method in brief: as §1

[9] = molecular target: Fuc(a1-2)[GalNAc(a1-3)]Gal(b1-3)GlcNAc(b1-2)Man(a1-3)[Fuc(a1-2)[GalNAc(a1-3)]Gal(b1-3)GlcNAc(b1-2)Man(a1-6)]Man(b1-4)GlcNAc(b1-4)[Fuc(a1-6)]GlcNAc
Method in brief: as §1

[10] = molecular target: Fuc(a1-2)[GalNAc(a1-3)]Gal(b1-4)GlcNAc(b1-6)GalNAc
Method in brief: as §1

[11] = molecular target: Fuc(a1-2)[GalNAc(a1-3)]Gal(b1-4)[Fuc(a1-3)]GlcNAc
Method in brief: as §1

[12] = molecular target: Fuc(a1-2)[GalNAc(a1-4)]Gal(b1-4)GlcNAc
Method in brief: as §1

[13] = molecular target: Fuc(a1-2)[GalNAc(b1-3)]Gal
Method in brief: as §1

[14] = molecular target: Fuc(a1-3)[Gal(b1-4)]GlcNAc(b1-2)Man(a1-3)[Fuc(a1-3)[Gal(b1-4)]GlcNAc(b1-2)Man(a1-6)]Man(b1-4)GlcNAc(b1-4)[Fuc(a1-6)]GlcNAc
Method in brief: as §1

[15] = molecular target: Gal(a1-3)Gal(b1-3)GlcNAc
Method in brief: as §1

[16] = molecular target: Gal(a1-3)Gal(b1-3)GlcNAc(b1-2)Man(a1-3)[Gal(a1-3)Gal(b1-3)GlcNAc(b1-2)Man(a1-6)]Man(b1-4)GlcNAc(b1-4)GlcNAc
Method in brief: as §1

[17] = molecular target: Gal(a1-3)Gal(b1-3)GlcNAc(b1-6)GalNAc
Method in brief: as §1

[18] = molecular target: Gal(a1-3)Gal(b1-4)GlcNAc(b1-6)GalNAc
Method in brief: as §1

[19] = molecular target: Gal(b1-3)GlcNAc(b1-6)GalNAc
Method in brief: as §1

[20] = molecular target: Gal(b1-3)GlcNAc(b1-6)[Gal(b1-3)]GalNAc
Method in brief: as §1

[21] = molecular target: Gal(b1-3)[Fuc(a1-4)]GlcNAc
Method in brief: as §1

[22] = molecular target: Gal6S(b1-3)GlcNAc6S
Method in brief: as §1

[23] = molecular target: GalNAc(a1-3)Gal
Method in brief: as §1

[24] = molecular target: GalNAc(b1-3)Gal
Method in brief: as §1

[25] = molecular target: GalNAc(b1-3)Gal(a1-6)Gal(b1-4)Glc
Method in brief: as §1

[26] = molecular target: GalNAc(b1-3)GlcNAc
Method in brief: as §1

[27] = molecular target: GalNAc(b1-4)GlcNAc(b1-2)Man(a1-3)[GalNAc(b1-4)GlcNAc(b1-2)Man(a1-6)]Man(b1-4)GlcNAc(b1-4)GlcNAc
Method in brief: as §1

[28] = molecular target: GalNAc6S(b1-4)GlcNAc
Method in brief: as §1

[29] = molecular target: GlcNAc(a1-4)Gal(b1-4)GlcNAc(b1-3)Gal(b1-4)GlcNAc
Method in brief: as §1

[30] = molecular target: GlcNAc(b1-2)[GlcNAc(b1-4)]Man(a1-3)[GlcNAc(b1-4)][GlcNAc(b1-2)[GlcNAc(b1-6)]Man(a1-6)]Man(b1-4)GlcNAc(b1-4)[Fuc(a1-6)]GlcNAc
Method in brief: as §1

[31] = molecular target: Kdn(a2-6)Gal(b1-4)GlcNAc
Method in brief: as §1

[32] = molecular target: Man(a1-2)Man(a1-2)Man(a1-6)[Man(a1-3)]Man
Method in brief: as §1

[33] = molecular target: Man(a1-2)Man(a1-3)[Man(a1-2)Man(a1-6)]Man
Method in brief: as §1

[34] = molecular target: Man(a1-3)[Man(a1-6)]Man(a1-6)[Man(a1-3)]Man
Method in brief: as §1

[35] = molecular target: Man(a1-3)[Man(a1-6)]Man(b1-4)GlcNAc(b1-4)GlcNAc
Method in brief: as §1

[36] = molecular target: Neu5Ac(a2-3)Gal(b1-3)GlcNAc(b1-4)Gal(b1-4)Glc
Method in brief: as §1

[37] = molecular target: Neu5Ac(a2-3)Gal(b1-4)GlcNAc(b1-3)Gal(b1-4)GlcNAc(b1-3)Gal(b1-4)GlcNAc(b1-2)Man(a1-3)[Neu5Ac(a2-3)Gal(b1-4)GlcNAc(b1-3)Gal(b1-4)GlcNAc(b1-3)Gal(b1-4)GlcNAc(b1-2)Man(a1-6)]GalNAc
Method in brief: as §1

[38] = molecular target: Neu5Ac(a2-3)Gal(b1-4)GlcNAc(b1-3)[Neu5Ac(a2-3)Gal(b1-4)GlcNAc(b1-6)]GalNAc
Method in brief: as §1

[39] = molecular target: Neu5Ac(a2-6)Gal(b1-4)GlcNAc(b1-2)Man(a1-6)[Gal(b1-4)GlcNAc(b1-2)Man(a1-3)]Man(b1-4)GlcNAc(b1-4)GlcNAc
Method in brief: as §1

[40] = molecular target: Neu5Ac(a2-8)Neu5Ac(a2-8)Neu5Ac(a2-3)Gal(b1-4)Glc
Method in brief: as §1

[41] = molecular target: Neu5Gc(a2-8)Neu5Gc(a2-3)Gal(b1-4)GlcNAc(b1-3)Gal(b1-4)GlcNAc
Method in brief: as §1

B1: Cohesin-hDECTIN-1 (Homo sapiens) (protein)
chain: LDITSHHHHHHDDLDAVRIKVDTVNAKPGDTVRIPVRFSGIPSKGIANCDFVYSYDPNVLEIIEIEPGDIIVDPNPDKSFDTAVYPDRKIIVFLFAEDSGTGAYAITKDGVFATIVAKVKEGAPNGLSVIKFVEVGGFANNDLVEQKTQFFDGGVNVGDTTEPATPTTPVTTPTTTDDLDAASSSPCPPNWIIYEKSCYLFSMSLNSWDGSKRQCWQLGSNLLKIDSSNELGFIVKQVSSQPDNSFWIGLSRPQTEVPWLWEDGSTFSSNLFQIRTTATQENPSPNCVWIHVSVIYDQLCSVPSYSICEKKFM
With B1 as the binder, how does the “glycan array binding signal (z-score)” value [1] read?
The value was 1.86.

What about the “glycan array binding signal (z-score)” value [2] of the same binder?
The value was -0.162.

What about the “glycan array binding signal (z-score)” value [3] of the same binder?
Its value is -0.382.

What about the “glycan array binding signal (z-score)” value [4] of the same binder?
Its value is 2.93.

And the “glycan array binding signal (z-score)” value [5]?
Its value is 0.18.

And the “glycan array binding signal (z-score)” value [6]?
The value was -0.206.

What about the “glycan array binding signal (z-score)” value [7] of the same binder?
Its value is -0.435.

And the “glycan array binding signal (z-score)” value [8]?
Its value is -0.177.

And the “glycan array binding signal (z-score)” value [9]?
Its value is -0.305.

What about the “glycan array binding signal (z-score)” value [10] of the same binder?
Its value is 6.29.

What about the “glycan array binding signal (z-score)” value [11] of the same binder?
The value was -0.149.

And the “glycan array binding signal (z-score)” value [12]?
Its value is 4.25.

And the “glycan array binding signal (z-score)” value [13]?
Its value is 4.83.

What about the “glycan array binding signal (z-score)” value [14] of the same binder?
Its value is -0.51.

And the “glycan array binding signal (z-score)” value [15]?
Its value is 4.04.

And the “glycan array binding signal (z-score)” value [16]?
The value was 0.993.

What about the “glycan array binding signal (z-score)” value [17] of the same binder?
Its value is 7.58.

And the “glycan array binding signal (z-score)” value [18]?
The value was 5.86.

What about the “glycan array binding signal (z-score)” value [19] of the same binder?
Its value is 6.01.

And the “glycan array binding signal (z-score)” value [20]?
The value was -0.299.

And the “glycan array binding signal (z-score)” value [21]?
Its value is -0.306.

And the “glycan array binding signal (z-score)” value [22]?
The value was 1.2.

What about the “glycan array binding signal (z-score)” value [23] of the same binder?
Its value is 2.65.

What about the “glycan array binding signal (z-score)” value [24] of the same binder?
The value was 5.2.

What about the “glycan array binding signal (z-score)” value [25] of the same binder?
Its value is 4.68.

And the “glycan array binding signal (z-score)” value [26]?
The value was 3.33.

And the “glycan array binding signal (z-score)” value [27]?
Its value is 0.004.

What about the “glycan array binding signal (z-score)” value [28] of the same binder?
The value was 4.98.

And the “glycan array binding signal (z-score)” value [29]?
The value was -0.476.

What about the “glycan array binding signal (z-score)” value [30] of the same binder?
The value was -0.586.

What about the “glycan array binding signal (z-score)” value [31] of the same binder?
The value was -0.471.

What about the “glycan array binding signal (z-score)” value [32] of the same binder?
Its value is -0.33.

And the “glycan array binding signal (z-score)” value [33]?
The value was -0.432.

And the “glycan array binding signal (z-score)” value [34]?
Its value is -0.272.

And the “glycan array binding signal (z-score)” value [35]?
The value was -0.44.

What about the “glycan array binding signal (z-score)” value [36] of the same binder?
The value was -0.22.

And the “glycan array binding signal (z-score)” value [37]?
The value was -0.295.

And the “glycan array binding signal (z-score)” value [38]?
Its value is -0.163.

And the “glycan array binding signal (z-score)” value [39]?
The value was -0.561.

What about the “glycan array binding signal (z-score)” value [40] of the same binder?
Its value is -0.569.

And the “glycan array binding signal (z-score)” value [41]?
The value was -0.091.
